From PMC5540273 (PLoS ONE, 2017) come the findings set out here.

Common to all, as to conditions: concentration: 1 μM,replicates: in singlicate; n = 1
For assay [1], the system named is PIP5K1A.
Assay [2] concerns PIP5K1C.
Assay [3] concerns PIP5K2B.
In assay [4] the test system is T1, PIP5K2C.
T1 construct: gene PIP4K2C

Assay [5] concerns T2, PKAC-alpha.
T2 construct: gene PRKACA

For assay [6], the system named is T3, PKAC-beta.
T3 construct: gene PRKACB

Assay [7] concerns PKMYT1.
The subject of assay [8] is PKN1.
In assay [9] the test system is PKN2.
Assay [10] has as its system PLK1.
The subject of assay [11] is PLK2.
Assay [12] concerns PLK3.
Assay [13] concerns PLK4.
In assay [14] the test system is PRKCD.
The subject of assay [15] is PRKCE.
Assay [16] deals with PRKCH.
The subject of assay [17] is PRKCI.
Assay [18] concerns PRKCQ.
Assay [19] concerns PRKD1.
Assay [20] deals with PRKD2.
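Also: KINOMEscan kinase panel screen.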

Regarding `CC(C)S(=O)(=O)N1CCN(Cc2ccc3c(c2)nc(NC(=O)c2ccsc2)n3C[C@H](O)c2ccccc2)CC1` [GW635815], the “%Inh” value is 0% in [1]; 15% in assay [2]; 35% in assay [3]; 24% in [4]; 0% in assay [5]; 27% in [6]. The “%Inh” value in [7] is given as 8%; in assay [8] it was 6%; in assay [9] it was 25%; in assay [10], 0%; in assay [11], 0%; in [12] it was 0%. In addition, the “%Inh” value is 5% in assay [13]; 11% in [14]; 15% in assay [15]; 13% in assay [16]; 18% in [17]; 12% in assay [18]. Moreover, the “%Inh” value in assay [19] and in [20] was 0% throughout.

On to `CC(C(=O)NC1CCN(c2ccnc(Nc3ccc(F)cc3)n2)C1)c1ccc(Cl)cc1` (stereo not drawn) [GSK1379713], for which the “%Inh” value in assay [1] came out at 21%; in assay [2], 0%; in [3], 1%; in assay [4], 4%; in [5], 0%; in assay [6] it was 6%. The “%Inh” value stood at 0% in [7]; 4% in [8]; 0% in [9]; 0% in [10]; 0% in assay [11]; 0% in [12]. For the same compound, the “%Inh” value in assay [13] came out at 0%; in [14], 0%; in [15], 3%; in assay [16], 8%; in [17], 11%; in assay [18], 21%. Further, the “%Inh” value in assay [19] and in [20] was 0% in each case.

For the compound `CCN1CCN(CCCC(=O)Nc2n[nH]c3nc(-c4ccc(O)cc4)c(Br)cc23)CC1` [SB-731579], the “%Inh” value is on record as 12% in assay [1]; 30% in assay [2]; 0% in assay [3]; 24% in assay [4]; 0% in assay [5]; 0% in [6]. In addition, the “%Inh” value came out at 0% in assay [7]; 0% in [8]; 6% in assay [9]; 0% in assay [10]; 0% in [11]; 0% in [12]. In addition, the “%Inh” value is listed as 0% in assay [13]; 64% in assay [14]; 70% in [15]; 19% in [16]; 2% in assay [17]; 0% in assay [18]. The “%Inh” value in [19] stood at 1%; in assay [20], 0%.

`CCOC(=O)N1CCC(n2cnc(-c3ccc(F)cc3)c2-c2ccnc(N)n2)CC1` [SB-219952]: the “%Inh” value in [1] came to 0%; in assay [2] it was 32%; in assay [3], 2%; in [4], 94.4%; in [5], 9%; in assay [6] it was 36%. Moreover, the “%Inh” value was 32% in assay [7]; 0% in [8]; 8% in assay [9]; 23% in [10]; 2% in [11]; 0% in assay [12]. In addition, the “%Inh” value in assay [13] came out at 25%; in assay [14], 0%; in assay [15] it was 4%; in assay [16] it was 0%; in assay [17] it was 8%; in assay [18] it was 1%. For the same compound, the “%Inh” value stood at 32% in assay [19] and 5% in assay [20].

For `c1ccc(Oc2ccc(Nc3ccnc4ccc(-c5ccccn5)cc34)cc2)cc1` [GW407034], the “%Inh” value in [1] amounted to 6%; in assay [2], 23%; in assay [3], 25%; in [4], 28%; in assay [5] it was 0%; in [6], 8%. The “%Inh” value in [7] was 11%; in [8], 28%; in assay [9], 0%; in assay [10], 0%; in [11], 0%; in [12], 0%. Further, the “%Inh” value in assay [13] is on record as 15%; in assay [14] it was 0%; in assay [15] it was 3%; in [16], 0%; in assay [17], 0%; in assay [18] it was 27%. Moreover, the “%Inh” value in assay [19] came to 0%; in [20] it was 5%.

With `COc1cccc(OC)c1C(=O)Nc1cccc(-c2nn3ccccc3c2-c2ccnc(Nc3cccc(F)c3)n2)c1` [GSK361065], the “%Inh” value came to 0% in assay [1]; 0% in assay [2]; 0% in assay [3]; 0% in [4]; 23% in [5]; 0% in assay [6]. Besides, the “%Inh” value was determined as 5% in assay [7]; 0% in assay [8]; 13% in assay [9]; 0% in assay [10]; 10% in [11]; 0% in assay [12]. Further, the “%Inh” value in assay [13] is on record as 16%; in assay [14] it was 26%; in assay [15], 14%; in assay [16], 11%; in [17] it was 21%; in assay [18], 17%. The “%Inh” value in assay [19] is recorded as 17%; in assay [20], 1%.

As to `Cn1ccc2ncnc(Oc3ccc(NC(=O)Nc4cccc(C(F)(F)F)c4)c(F)c3)c21`, the “%Inh” value in assay [1] stood at 0%; in assay [2] it was 17%; in [3] it was 0%; in assay [4], 0%; in assay [5] it was 0%; in assay [6], 34%. Moreover, the “%Inh” value in assay [7] stood at 2%; in [8], 0%; in [9] it was 16%; in [10] it was 0%; in assay [11], 12%; in [12], 33%. The “%Inh” value in assay [13] amounted to 31%; in assay [14] it was 0%; in [15] it was 0%; in assay [16], 0%; in assay [17], 39%; in assay [18], 0%. Besides, the results for the “%Inh” value in assay [19] and in [20] were 0% and 3%, respectively.

`Cn1ccc2ncnc(Oc3ccc(NC(=O)Nc4cc(C(C)(C)C)on4)c(Cl)c3)c21`: the “%Inh” value in [1] is given as 14%; in assay [2] it was 0%; in assay [3] it was 38%; in [4] it was 0%; in [5], 0%; in assay [6], 0%. Moreover, the “%Inh” value was 0% in assay [7]; 0% in assay [8]; 0% in assay [9]; 0% in [10]; 4% in [11]; 7% in assay [12]. Further, the “%Inh” value in [13] was 19%; in [14], 21%; in [15], 0%; in assay [16], 0%; in [17], 6%; in assay [18], 27%. For the same compound, the “%Inh” value in assay [19] worked out at 0%; in [20], 7%.

As for `Cc1ccc(C(=O)Nc2ccc(Oc3ccc4nc(NC(=O)C5CC5)cn4c3)c(F)c2)c(=O)n1-c1ccccc1`, the “%Inh” value in [1] is 26%; in assay [2] it was 44%; in assay [3] it was 34%; in [4] it was 77%; in assay [5], 0%; in [6], 26%. The “%Inh” value was 0% in assay [7]; 0% in [8]; 0% in [9]; 2% in assay [10]; 0% in assay [11]; 0% in assay [12]. The “%Inh” value in assay [13] amounted to 35%; in assay [14] it was 0%; in [15] it was 0%; in assay [16], 0%; in [17] it was 28%; in [18], 24%. Also, the “%Inh” value in assay [19] and in assay [20] was 0% in each case.
